In PubChem BioAssay (NCI):
About 83,000 compounds went through this panel and 20% of them were active in at least one assay; those are over-represented in the sample as a whole.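 Testing used 96-well plates and a 48-hour single-concentration exposure. Example: -40 means 40% of the starting cells died.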 Values without a mark were called inactive. Active and inactive are the calls of the source. The calls were made as follows: active = growth percent below 10; inactive = the rest.

How the values were obtained:
Assay in all cases: NCI-60 one-dose screen, 48 h (100 = growth as untreated, 0 = no growth, -100 = all killed)
Settings in all cases: 10 µM unless noted
SR leukemia = tested on: SR leukemia
RPMI-8226 leukemia = tested on: RPMI-8226 leukemia
OVCAR-8 ovarian = tested on: OVCAR-8 ovarian
OVCAR-5 ovarian = tested on: OVCAR-5 ovarian
OVCAR-4 ovarian = tested on: OVCAR-4 ovarian
SK-OV-3 ovarian = tested on: SK-OV-3 ovarian
IGROV1 ovarian = tested on: IGROV1 ovarian
OVCAR-3 ovarian = tested on: OVCAR-3 ovarian
HS 578T breast = tested on: HS 578T breast
NCI/ADR-RES ovarian = tested on: NCI/ADR-RES ovarian

Row | Structure (SMILES) | growth (SR leukemia) | growth (RPMI-8226 leukemia) | growth (OVCAR-8 ovarian) | growth (OVCAR-5 ovarian) | growth (OVCAR-4 ovarian) | growth (SK-OV-3 ovarian) [%] | growth (IGROV1 ovarian) | growth (OVCAR-3 ovarian) | growth (HS 578T breast) | growth (NCI/ADR-RES ovarian)
1 | c1ccc(-c2ccc3ccccc3c2)cc1 | 80.7% | 104% | 97.1% | 99.6% | 108% | 90.5 | 85.3% | 103% | 84.5% | 105%
2 | C=CCc1cc(OC)c(O)c(OC)c1 | 87.1% | 97.6% | 103% | 96.8% | 102% | 103 | 113% | 106% | 107% | 99.8%
3 | CCCC1OC(c2ccco2)OCC1CC (stereo not given) | 106% | 94.8% | 101% | 100% | 115% | 113 | 95.1% | 109% | 118% | 107%
4 | COC(c1ccc2c(c1)OCO2)C(C)Br (stereo not given) | 88.6% | 93.5% | 101% | 101% | 100% | 83.1 | 91.4% | 110% | 91.2% | 106%
5 | CC(=O)c1cccs1 | 92.9% | 110% | 102% | 103% | 106% | 99 | 110% | 103% | 99.2% | 95.6%
6 | CC1(C)OC2C(CO)OC(n3ccc(=O)[nH]c3=O)C2O1 (stereo not given) | 99.7% | 103% | 91.8% | 104% | 115% | 99.3 | 101% | 107% | 91.8% | 105%
7 | CC(C)C(C)(C)C(=O)C(C)(C)C(C)(C)C | 100% | 96.1% | 99.1% | 97.5% | 117% | 82.8 | 105% | 80.3% | 93.9% | 104%
8 | Cc1ccc(NCN2C(=O)c3ccccc3C2=O)c(C)n1 | 119% | 105% | 99.6% | 111% | 119% | 113 | 112% | 130% | 110% | 106%
9 | S=C(Sc1ccc(Cl)cc1)Sc1ccc(Cl)cc1 | -46.5% (active) | -46.6% (active) | 22.1% | 60.1% | 10.1% | 109 | -49.8% (active) | -64.7% (active) | 7.84% (active) | 5.64% (active)
10 | c1ccc(Oc2c3ccccc3nc3ccccc23)cc1 | -0.679% (active) | -20.9% (active) | 23.7% | 35.3% | 15% | 39 | -9.18% (active) | -3.62% (active) | 12.2% | 47.6%
11 | C1CCc2onc(-c3noc4c3CCCCC4)c2CC1 | 92.4% | 111% | 109% | 103% | 109% | 106 | 115% | 127% | 115% | 115%
12 | CC(=O)C[n+]1ccc(C)cc1Sc1ccccc1C | 130% | 98.6% | 88.7% | 90% | 100% | 108 | 120% | 102% | 95.7% | 101%
13 | Nc1cc(N)ncn1 | 93.9% | 105% | 116% | 96.5% | 99% | 125 | 101% | 112% | 96.2% | 97.6%
14 | O=S(=O)(c1ccc(NC(=S)NCc2cccnc2)cc1)N1CCCCC1 | 49.1% | 36.2% | 110% | 59.8% | 95.6% | 79.3 | 62% | 82.3% | 70.3% | 63.4%
15 | Cc1c(Cl)cccc1N=C=S | 108% | 86.3% | 95.6% | 93.1% | 87.4% | 104 | 108% | 102% | 109% | 89.3%
16 | Cc1ccc(S(=O)(=O)CCCl)cc1 | 90% | 101% | 101% | 101% | 107% | 124 | 123% | 131% | 102% | 105%
17 | C=CC(=O)OC1CCC(C(C)(C)CC)CC1 (stereo not given) | 98.9% | 103% | 107% | 103% | 105% | 111 | 117% | 109% | 101% | 105%
18 | Cc1cc(=O)n(Nc2ccccc2)c(O)c1C#N | 88.9% | 99.8% | 106% | 105% | 108% | 99.6 | 101% | 98.6% | 100% | 102%
19 | CCOC(=O)/C(C)=C\c1ccc(OC)c(OC)c1 | 86.5% | 103% | 101% | 99.3% | 101% | 103 | 105% | 103% | 108% | 100%
20 | Cc1ccc(C)c2c1CCC2=O | 132% | 84.1% | 104% | 95.8% | 105% | 121 | 117% | 96.7% | 92.6% | 101%
21 | CN(C)c1ccc2nc3ccc(=[N+](C)C)cc-3oc2c1 | 60.3% | 45.6% | 8.48% (active) | -12.3% (active) | -76% (active) | 61.3 | 5.34% (active) | -10.6% (active) | 101% | 66.3%
22 | C=CCC(O)C=C (stereo not given) | 84.4% | 105% | 101% | 108% | 106% | 94 | 103% | 108% | 101% | 103%
23 | CC(C)N(CCCC#N)C(C)C | 108% | 98.2% | 92.8% | 96.7% | 88.7% | 110 | 103% | 108% | 86.7% | 121%
24 | CC(C)(CC(=O)O)CC(=O)O | 99.3% | 104% | 121% | 99.5% | 108% | 120 | 111% | 105% | 111% | 99.9%
25 | COc1cc(OC)c2cc(C(=O)c3ccc(C#N)cc3)c(=O)oc2c1 | 89.8% | 103% | 97.1% | 89.9% | 96.3% | 100 | 104% | 107% | 82.1% | 101%
26 | CCOC(=O)/C(O)=C(\C=N\C(=S)Nc1ccc(Cl)c(Cl)c1)C(=O)OCC | 85.7% | 80.1% | 92.5% | 91.8% | 60.2% | 81.6 | 101% | 100% | 95.6% | 90.8%
27 | COc1ccc(C(=O)/C(=N/Nc2ccccc2)c2ccc(OC)cc2)cc1 | 86% | 92.9% | 115% | 94.2% | 87.2% | 104 | 91.5% | 103% | 102% | 97.5%
28 | Cc1ccc(NC(=S)N2CCOCC2)cc1C | 108% | 102% | 104% | 102% | 102% | 97.9 | 103% | 104% | 94.7% | 110%
29 | CCC(=O)Oc1ccc2ccccc2c1 | 106% | 100% | 100% | 103% | 101% | 98.9 | 106% | 108% | 81% | 96.8%
30 | N#C/C(=C\NC(=S)N=Nc1c(O)[nH]c2ccccc12)c1nc2ccccc2s1 | 77.3% | 97% | 96% | 105% | 93.7% | 92.8 | 85.4% | 103% | 94.6% | 103%
